In PubChem BioAssay (Tox21):
Several values for one entry are separate records, joined by “and”; a condition that tells them apart may be missing. Identical values can stand only once. Inconclusive results are not listed. Where a call stands in place of a potency, no number is given. A number with no mark means an inactive call. Activity calls are given as the source filed them. Unless noted, calls follow the shape of the dose curve; as a rule, active = well fitted curve in the direction sought with a large enough effect in the repeat runs; inconclusive = weak or mixed curves; inactive = no such curve, though single readings can be large; an effect the other way counts as inactive or inconclusive.

Legend:
[1] = qHTS assay to identify aromatase inhibitors - cell viability counter screen (AID 743084);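 also: cells stimulated with testosterone during compound exposure; nearly all actives have a fitted effect of over 55% in size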; also: potency is read from the fitted curve at half-maximal effect
[2] = molecular target: Aryl hydrocarbon receptor (Homo sapiens) (UniProt P35869); experiment: qHTS assay to identify small molecule that activate the aryl hydrocarbon receptor (AhR) signaling pathway (AID 743085); also: nearly all actives have a fitted effect of over 15% in size; also: potency is read from the fitted curve at half-maximal effect;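 as to activation: HG2L7.5c1 human HepG2 liver cells with stably integrated DRE-driven firefly reporter; series mostly up to about 70 µM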
Aryl hydrocarbon receptor (Homo sapiens), sequence (P35869 whole entry, looked up): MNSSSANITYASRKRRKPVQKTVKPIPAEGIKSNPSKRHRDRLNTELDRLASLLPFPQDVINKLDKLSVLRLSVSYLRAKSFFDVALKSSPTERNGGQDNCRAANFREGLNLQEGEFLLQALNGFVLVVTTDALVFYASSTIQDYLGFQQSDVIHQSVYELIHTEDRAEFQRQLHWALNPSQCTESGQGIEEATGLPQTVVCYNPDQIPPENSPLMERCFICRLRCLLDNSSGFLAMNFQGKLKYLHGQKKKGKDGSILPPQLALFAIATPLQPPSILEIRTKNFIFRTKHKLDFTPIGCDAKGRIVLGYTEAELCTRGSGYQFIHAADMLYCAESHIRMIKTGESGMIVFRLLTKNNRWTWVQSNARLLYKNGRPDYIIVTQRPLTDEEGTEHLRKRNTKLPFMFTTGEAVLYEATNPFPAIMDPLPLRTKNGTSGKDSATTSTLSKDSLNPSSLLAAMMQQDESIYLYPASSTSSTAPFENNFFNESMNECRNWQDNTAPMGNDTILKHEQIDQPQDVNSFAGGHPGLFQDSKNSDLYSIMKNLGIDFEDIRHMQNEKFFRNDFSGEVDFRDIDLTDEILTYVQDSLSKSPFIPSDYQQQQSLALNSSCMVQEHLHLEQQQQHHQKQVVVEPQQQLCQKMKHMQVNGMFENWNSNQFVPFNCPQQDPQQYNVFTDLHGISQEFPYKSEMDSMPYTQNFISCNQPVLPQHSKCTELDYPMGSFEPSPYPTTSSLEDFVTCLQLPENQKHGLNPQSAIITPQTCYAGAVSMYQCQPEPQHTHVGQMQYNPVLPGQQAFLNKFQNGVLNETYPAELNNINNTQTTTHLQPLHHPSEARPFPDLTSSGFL
Outline: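 Reporter assay in engineered HepG2 line HG2L7.5c1, whose plasmid carries twenty dioxin responsive elements upstream of firefly luciferase. Treatment lasted 24 h at 37C; ONE-Glo luminescence gauged induction.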

[3] = qHTS assay to identify small molecule that activate the aryl hydrocarbon receptor (AhR) signaling pathway - cell viability counter screen (AID 743086); also: nearly all actives have a fitted effect of over 45% in size; also: potency is read from the fitted curve at half-maximal effect;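 as to viability change, negative = cytotoxic: HepG2 liver cells carrying the AhR DRE luciferase reporter; series mostly up to about 70 µM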
Outline: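 HepG2-AhR-luc (HG2L7.5c1) cells, 4000/well, were preincubated 5 h at 37C, exposed to compound in qHTS format for 24 hr at 37C, then given CellTiter-Fluor for 30 min; viability was read as fluorescence in the reporter wells.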

[4] = molecular target: Peroxisome proliferator-activated receptor gamma (Homo sapiens) (UniProt P37231); experiment: qHTS assay to identify small molecule agonists of the peroxisome proliferator-activated receptor gamma (PPARg) signaling pathway (AID 743094; active = well fitted activation curve with a large enough effect in the signal ratio in the repeat runs, not every such curve was filed as active; the % refers to the signal ratio; also: potency is read from the fitted curve at half-maximal effect)
Peroxisome proliferator-activated receptor gamma (Homo sapiens), sequence (P37231 whole entry, looked up): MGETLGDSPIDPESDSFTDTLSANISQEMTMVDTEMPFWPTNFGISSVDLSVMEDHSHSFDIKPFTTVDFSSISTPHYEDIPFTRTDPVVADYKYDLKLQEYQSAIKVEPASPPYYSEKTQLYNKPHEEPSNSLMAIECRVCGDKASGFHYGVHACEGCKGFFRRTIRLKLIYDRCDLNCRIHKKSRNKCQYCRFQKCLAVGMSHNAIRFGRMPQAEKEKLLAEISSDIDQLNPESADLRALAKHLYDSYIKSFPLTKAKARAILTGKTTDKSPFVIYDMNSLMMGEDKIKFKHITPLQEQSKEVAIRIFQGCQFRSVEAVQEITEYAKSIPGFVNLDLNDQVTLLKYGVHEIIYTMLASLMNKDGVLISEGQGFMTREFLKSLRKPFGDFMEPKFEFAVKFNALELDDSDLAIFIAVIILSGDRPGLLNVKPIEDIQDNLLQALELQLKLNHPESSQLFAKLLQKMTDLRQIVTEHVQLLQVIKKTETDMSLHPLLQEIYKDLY
Outline: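 HEK293H PPARg-bla cells, 5 h settle at 37C/5% CO2; compound (DMSO) 17 h, 37C; B/G FRET substrate 1 h RT; fluorescence intensity read-out. qHTS format.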

[5] = molecular target: Peroxisome proliferator-activated receptor gamma (Homo sapiens) (UniProt P37231); experiment: qHTS assay to identify small molecule antagonists of the peroxisome proliferator-activated receptor gamma (PPARg) signaling pathway (AID 743191; calls by dose curve; also: series mostly up to about 63 µM; nearly all actives have a fitted effect of over 30% in size)
Outline: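 GeneBLAzer PPARg UAS-bla HEK293H cells carrying a UAS-driven beta-lactamase reporter were plated at 3000 cells/well, preincubated 5 h at 37C, then given compound for 17 h at 37C; LiveBLAzer B/G FRET substrate was read after 1 h at room temperature.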

[6] = qHTS assay to identify small molecule antagonists of the peroxisome proliferator-activated receptor gamma (PPARg) signaling pathway - cell viability counter screen (AID 743194); details: Potency: co-treated with 50 nM rosiglitazone unless noted; also: nearly all actives have a fitted effect of over 55% in size; also: potency is read from the fitted curve at half-maximal effect
Outline: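 PPARg-UAS-bla HEK293H cells were plated, rested 5 h at 37 C, then treated with compounds plus rosiglitazone (50 nM final) for 17 h at 37 C; viability was then read by CellTiter-Glo luminescence after 30 min at room temperature.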

[7] = qHTS assay for small molecule agonists of the antioxidant response element (ARE) signaling pathway - cell viability counter screen (AID 743203; calls by dose curve; also: nearly all actives have a fitted effect of over 55% in size; also: potency is read from the fitted curve at half-maximal effect)
Outline: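 Luminescence read-out (CellTiter-Glo, 30 min at room temperature) measured cell viability in the same wells as the ARE beta-lactamase reporter. HepG2 ARE-bla cells were treated with compounds for 16 hrs at 37C/5% CO2.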

[8] = qHTS assay for small molecule activators of the heat shock response signaling pathway - cell viability counter screen (AID 743209); also: nearly all actives have a fitted effect of over 50% in size; also: potency is read from the fitted curve at half-maximal effect
Outline: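 HSE-bla HeLa; 1500 cells/well; overnight 37 C, 5% CO2; compound 5 h 37 C; LiveBLAzer B/G substrate 2.5 h RT; CellTiter-Glo 30 min RT; luminescence.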

[9] = qHTS assay for small molecule activators of the heat shock response signaling pathway (AID 743210; active = well fitted activation curve with a large enough effect in the signal ratio in the repeat runs, with a control signal flat, not every such curve was filed as active; the % refers to the signal ratio; also: series mostly up to about 63 µM)
Outline: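 Heat shock element–beta-lactamase HeLa reporter cells; qHTS with compounds for 5 h at 37 C; detection by FRET substrate fluorescence after 2.5 h at RT.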

[10] = qHTS assay for small molecule agonists of the antioxidant response element (ARE) signaling pathway (AID 743202; active = well fitted activation curve with a large enough effect in the signal ratio in the repeat runs, not every such curve was filed as active; the % refers to the signal ratio; also: potency is read from the fitted curve at half-maximal effect)
Outline: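 Following a 16 h, 37 C exposure of reporter HepG2 cells (ARE-driven beta-lactamase, 2,000 cells/well) to compounds, FRET substrate was applied for 2 h at room temperature and fluorescence intensity recorded.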

## CCC1(CC)C(=O)N=C(O)NC1=O
[1]
  Potency: inactive
[2]
  Potency: inactive
[3]
  Potency: inactive
[4]
  Potency: inactive
[5]
  Potency: inactive
[6]
  Potency: inactive
[7]
  Potency: inactive
[8]
  Potency: inactive
[9]
  Potency: inactive

## O=[N+]([O-])c1ccccc1-c1ccccc1
[1]
  Potency: inactive
[2]
  Potency: inactive
[3]
  Potency: inactive
[4]
  Potency: inactive
[5]
  Potency: inactive
[6]
  Potency: inactive
[10]
  Potency: inactive
[7]
  Potency: inactive
[8]
  Potency: inactive
[9]
  Potency: inactive

## ClSC(Cl)(Cl)Cl
[1]
  Potency: inactive
[2]
  Potency: inactive
[3]
  Potency: inactive
[4]
  Potency: inactive
[5]
  Potency: inactive
[6]
  Potency: inactive
[10]
  Potency: inactive
[7]
  Potency: inactive
[8]
  Potency: inactive
[9]
  Potency: inactive

## CN/C(=N\[N+](=O)[O-])NCc1cnc(Cl)s1
[1]
  Potency: inactive
[2]
  Potency: inactive
[3]
  Potency: inactive
[4]
  Potency: inactive
[5]
  Potency: inactive
[6]
  Potency: inactive
[10]
  Potency: inactive
[7]
  Potency: inactive
[8]
  Potency: inactive
[9]
  Potency: inactive

## O=C(Cl)c1ccccc1F
[1]
  Potency: inactive
[2]
  Potency: inactive
[3]
  Potency: inactive
[4]
  Potency: inactive
[5]
  Potency: inactive
[6]
  Potency: inactive
[10]
  Potency: inactive
[7]
  Potency: inactive
[8]
  Potency: inactive
[9]
  Potency: inactive

## N#CCCl
[1]
  Potency: inactive
[2]
  Potency: inactive
[3]
  Potency: inactive
[4]
  Potency: inactive
[5]
  Potency: inactive
[6]
  Potency: inactive
[7]
  Potency: inactive
[8]
  Potency: inactive
[9]
  Potency: inactive

## CNC(=O)O/N=C(\C)C(C)S(C)(=O)=O (configuration not stated)
[1]
  Potency: inactive
[2]
  Potency: inactive
[3]
  Potency: inactive
[4]
  Potency: inactive
[5]
  Potency: inactive
[6]
  Potency: inactive
[10]
  Potency: inactive
[7]
  Potency: inactive
[8]
  Potency: inactive
[9]
  Potency: inactive

## CCCCON=O
[1]
  Potency: inactive
[2]
  Potency: inactive
[3]
  Potency: inactive
[4]
  Potency: inactive
[5]
  Potency: inactive
[6]
  Potency: inactive
[10]
  Potency: inactive
[7]
  Potency: inactive
[8]
  Potency: inactive
[9]
  Potency: inactive

## ClC(Cl)C(Cl)(Cl)Cl
[1]
  Potency: inactive
[2]
  Potency: inactive
[3]
  Potency: inactive
[4]
  Potency: inactive
[5]
  Potency: inactive
[6]
  Potency: inactive
[10]
  Potency: inactive
[7]
  Potency: inactive
[8]
  Potency: inactive
[9]
  Potency: inactive

## CNN
[1]
  Potency: inactive
[2]
  Potency: inactive
[3]
  Potency: inactive
[4]
  Potency: inactive
[5]
  Potency: inactive
[6]
  Potency: inactive
[10]
  Potency: inactive
[7]
  Potency: inactive
[8]
  Potency: inactive
[9]
  Potency: inactive

## c1cc[n+]2c(c1)-c1cccc[n+]1CC2
[1]
  Potency: inactive
[2]
  Potency: inactive
[3]
  Potency: inactive
[4]
  Potency: inactive
[5]
  Potency: inactive
[6]
  Potency: inactive
[10]
  Potency: 10.6 µM (active)
[7]
  Potency: inactive
[8]
  Potency: inactive

## CC(Cc1ccc2c(c1)OCO2)NO (configuration not stated)
[1]
  Potency: inactive
[2]
  Potency: inactive
[3]
  Potency: inactive
[4]
  Potency: inactive
[5]
  Potency: inactive
[6]
  Potency: inactive
[7]
  Potency: inactive
[8]
  Potency: inactive
[9]
  Potency: inactive

## O=S1(=O)OCC2C(CO1)C1(Cl)C(Cl)=C(Cl)C2(Cl)C1(Cl)Cl (configuration not stated)
[1]
  Potency: 61.1 µM (active)
[2]
  Potency: inactive
[3]
  Potency: inactive
[4]
  Potency: inactive
[5]
  Potency: inactive
[6]
  Potency: inactive
[7]
  Potency: inactive

## COP(=S)(OC)Oc1ccc([N+](=O)[O-])c(C)c1
[1]
  Potency: inactive
[2]
  Potency: 48.6 µM (active)
[3]
  Potency: inactive
[4]
  Potency: inactive
[5]
  Potency: inactive
[6]
  Potency: inactive
[7]
  Potency: inactive
[8]
  Potency: inactive

## Nc1nc(N)nc(Cl)n1
[1]
  Potency: inactive
[2]
  Potency: inactive
[3]
  Potency: inactive
[4]
  Potency: inactive
[5]
  Potency: inactive
[10]
  Potency: inactive
[7]
  Potency: inactive
[8]
  Potency: inactive
[9]
  Potency: inactive

## CNC(C)(C)Cc1ccccc1
[1]
  Potency: inactive
[2]
  Potency: inactive
[3]
  Potency: inactive
[4]
  Potency: inactive
[5]
  Potency: inactive
[6]
  Potency: inactive
[10]
  Potency: inactive
[7]
  Potency: inactive
[8]
  Potency: inactive
[9]
  Potency: inactive

## [O]=[Cr][O][Cr]=[O]
[1]
  Potency: inactive
[2]
  Potency: inactive
[3]
  Potency: inactive
[4]
  Potency: inactive
[5]
  Potency: inactive
[6]
  Potency: inactive
[10]
  Potency: inactive
[7]
  Potency: inactive
[8]
  Potency: inactive
[9]
  Potency: inactive

## Cc1ccc(C)c2ccccc12
[1]
  Potency: inactive
[2]
  Potency: inactive
[3]
  Potency: inactive
[4]
  Potency: inactive
[10]
  Potency: inactive
[7]
  Potency: inactive
[8]
  Potency: inactive
[9]
  Potency: inactive

## CCCCC/C=C\C/C=C\C/C=C\C/C=C\CCCC(=O)NCC(=O)O
[1]
  activity change, negative = cytotoxicity: -2.83% [at 8.47 µM]
[2]
  activation: -2.57% [at 8.47 µM]
[3]
  viability change, negative = cytotoxic: 8.28% [at 8.47 µM]
[4]
  activation: -0.604% [at 7.08 µM]
[7]
  Potency: inactive

## CCC[CH2][Sn]([CH2]CCC)([CH2]CCC)[O][Sn]([CH2]CCC)([CH2]CCC)[CH2]CCC
[1]
  Potency: 2.12 µM (active)
[2]
  activation: -11.8% [at 8.47 µM]
[3]
  Potency: 2.67 µM (active)
[4]
  Potency: 0.676 µM (active)
[6]
  Potency: 0.427 µM (active)
[7]
  Potency: 238 nM (active)
[8]
  Potency: 380 nM (active)

## [O]=[Cr](=[O])([OH])[O][Cr](=[O])(=[O])[OH]
[1]
  Potency: inactive
[2]
  Potency: inactive
[3]
  Potency: inactive
[4]
  Potency: inactive
[7]
  Potency: 21.9 µM (active) and 30.6 µM (active)
[8]
  Potency: 39.3 µM (active) and 43.6 µM (active)

## COc1c2c(cc3c1OCO3)CCN(C)C2
[1]
  Potency: inactive
[2]
  Potency: inactive
[3]
  Potency: inactive
[4]
  Potency: inactive
[6]
  Potency: inactive
[10]
  Potency: inactive
[8]
  Potency: inactive
[9]
  Potency: inactive

## COc1ccc2[nH]cc(CCN(C(C)C)C(C)C)c2c1
[1]
  Potency: inactive
[2]
  Potency: 22.2 µM (active)
[3]
  Potency: inactive
[4]
  Potency: inactive
[6]
  Potency: inactive
[7]
  Potency: inactive
[8]
  Potency: inactive
[9]
  Potency: inactive
